Experimental data: publication PMC4336329 (PLoS ONE, 2015)
Hit rate of the full screen: of about 310,000 compounds, about 14,000 (4.5%) showed an effect of 50% or more. Effects have a minus sign here. This excerpt belongs to a sample that is enriched for strong results.

These compounds were tested against human ether-à-go-go-related gene (hERG) potassium channel (human, UniProt Q12809) (assay: primary screen, population patch clamp on CHO cells stably expressing hERG; higher = less effect of the substance).
Chain of human ether-à-go-go-related gene (hERG) potassium channel (Q12809 whole entry, looked up): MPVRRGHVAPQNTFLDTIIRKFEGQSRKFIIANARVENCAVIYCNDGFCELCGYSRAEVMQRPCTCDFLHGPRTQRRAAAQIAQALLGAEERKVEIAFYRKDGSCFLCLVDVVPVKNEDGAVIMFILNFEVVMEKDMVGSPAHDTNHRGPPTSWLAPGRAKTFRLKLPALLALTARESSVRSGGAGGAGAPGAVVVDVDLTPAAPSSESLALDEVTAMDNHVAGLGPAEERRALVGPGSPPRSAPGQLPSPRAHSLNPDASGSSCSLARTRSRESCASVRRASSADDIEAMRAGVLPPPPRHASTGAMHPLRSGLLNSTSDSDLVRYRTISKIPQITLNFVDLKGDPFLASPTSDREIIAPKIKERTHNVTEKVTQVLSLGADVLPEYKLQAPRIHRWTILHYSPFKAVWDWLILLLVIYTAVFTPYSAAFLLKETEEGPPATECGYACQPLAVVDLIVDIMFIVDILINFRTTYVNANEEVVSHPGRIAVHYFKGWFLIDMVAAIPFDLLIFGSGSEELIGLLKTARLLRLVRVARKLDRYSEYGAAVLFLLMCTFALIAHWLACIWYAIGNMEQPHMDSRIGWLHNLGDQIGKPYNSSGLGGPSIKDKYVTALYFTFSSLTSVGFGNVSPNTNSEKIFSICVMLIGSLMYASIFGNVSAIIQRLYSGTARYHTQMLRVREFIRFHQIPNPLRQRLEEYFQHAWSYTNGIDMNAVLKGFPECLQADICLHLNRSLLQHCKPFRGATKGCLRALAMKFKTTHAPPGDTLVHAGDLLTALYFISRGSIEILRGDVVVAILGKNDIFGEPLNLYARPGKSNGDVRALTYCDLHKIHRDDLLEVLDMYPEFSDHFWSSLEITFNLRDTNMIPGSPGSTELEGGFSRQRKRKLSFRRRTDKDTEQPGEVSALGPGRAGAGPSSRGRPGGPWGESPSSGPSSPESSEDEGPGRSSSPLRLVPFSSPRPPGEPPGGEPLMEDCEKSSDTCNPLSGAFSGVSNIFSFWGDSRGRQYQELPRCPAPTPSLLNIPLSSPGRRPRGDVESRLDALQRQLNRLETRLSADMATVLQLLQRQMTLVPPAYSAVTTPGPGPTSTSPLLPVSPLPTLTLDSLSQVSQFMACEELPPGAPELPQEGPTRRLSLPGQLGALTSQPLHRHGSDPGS
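Also: peak tail current of the secondary pulse compared with the same well before compound.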

Compared with `O=C(NCc1cccnc1)c1cc(-c2ccco2)on1`, `Cc1cc(C)c(S(=O)(=O)N2CCCOC2CNC(=O)C(=O)NCc2cccnc2)c(C)c1` (centres unmarked) is higher in “hERG current change (%, negative = inhibition) at 10uM” value: 8.02% for the first, 8.23% for the second.

First: CC(NC(=O)C1CCN(C(=O)[C@@H]2Cc3ccccc3CN2C(=O)OC(C)(C)C)CC1)c1ccccc1 (some centres unmarked)
Second: COc1ccc(S(=O)(=O)N[C@@H](Cc2ccccc2)C(=O)N2CC[C@@]3(O)CCCC[C@H]3C2)cc1
The “hERG current change (%, negative = inhibition) at 10uM” value of the first is higher: 14% for the first, -14.9% for the second.

First: O=C(NCC(=O)N(c1cnc2ccccc2c1)C(C(=O)NC1CCCC1)c1ccncc1)c1ccco1 (centres unmarked)
Second: c1ccc(CCn2nnnc2C(c2cccnc2)N2CCN(c3nc4ccccc4s3)CC2)cc1 (centres unmarked)
The “hERG current change (%, negative = inhibition) at 10uM” value of the first is higher: 8.74% for the first, -58.7% for the second.

First: CC(C)(C)S(=O)(=O)c1nc2ccccc2s1
Second: COc1cc(C(c2nnnn2C(C)(C)C)N2CCN(c3nc4ccccc4s3)CC2)ccc1O (centres unmarked)
The “hERG current change (%, negative = inhibition) at 10uM” value of the first is higher: 6.74% for the first, -28.1% for the second.

Compared with `CCCc1ccc2oc(C(=O)N3CCCC3)c(C)c2c1`, `CCCc1ccc2oc(C(=O)N3CCC(O)CC3)c(C)c2c1` is lower in “hERG current change (%, negative = inhibition) at 10uM” value: -7.11% for the first, -12.2% for the second.

First: CCCc1ccc2oc(C(=O)N3CCN(C4CCS(=O)(=O)C4)CC3)c(C)c2c1 (centres unmarked)
Second: CCc1c(C)[nH]c2c1C(=O)C(CN1CCOCC1)CC2.Cl (centres unmarked)
The “hERG current change (%, negative = inhibition) at 10uM” value of the first is lower: -51.3% for the first, -7.67% for the second.

First: Oc1oc(-c2ccccc2)nc1C=NCc1ccncc1
Second: CCCn1c(-c2cccc(F)c2)nc2c1c(=O)[nH]c(=O)n2Cc1ccccc1
The “hERG current change (%, negative = inhibition) at 10uM” value of the first is lower: -7.6% for the first, 17.5% for the second.

First: CCCn1c(=O)[nH]c(=O)c2c1nc(-c1ccc(OC)c(Br)c1)n2CCOC
Second: CCCn1c(=O)[nH]c(=O)c2c1nc(-c1ccc(OC(F)F)c(OC)c1)n2CCOC
The “hERG current change (%, negative = inhibition) at 10uM” value of the first is higher: -20.1% for the first, -50.5% for the second.

Going from `COCCn1c(-c2cccc([N+](=O)[O-])c2)nc2c1c(=O)[nH]c(=O)n2Cc1ccccc1` to `CCCn1c(-c2cccc([N+](=O)[O-])c2)nc2c1c(=O)[nH]c(=O)n2Cc1ccccc1`, the “hERG current change (%, negative = inhibition) at 10uM” value rises from -84.2% to -66.4%.

First: CCCn1c(-c2cc(OC)c(OC)c(OC)c2)nc2c1c(=O)[nH]c(=O)n2Cc1ccccc1
Second: COCCCn1c(-c2cccc(Cl)c2)nc2c1c(=O)[nH]c(=O)n2Cc1ccccc1
The “hERG current change (%, negative = inhibition) at 10uM” value of the first is higher: 5.09% for the first, -0.77% for the second.

First: CCCCn1c(=O)[nH]c(=O)c2c1nc(-c1ccc(OC(F)F)c(OC)c1)n2C
Second: COCCn1c(-c2ccc(C#N)cc2)nc2c1c(=O)[nH]c(=O)n2Cc1ccccc1
The “hERG current change (%, negative = inhibition) at 10uM” value of the first is higher: 17.1% for the first, -33.9% for the second.

First: CS(=O)(=O)c1ccc2nc(NC(=O)c3ccc(Cn4cc(Br)cn4)o3)sc2c1
Second: Cc1ccc2nc(SC(C(=O)Nc3ccc(F)cc3)c3ccccc3)[nH]c2c1 (centres unmarked)
The “hERG current change (%, negative = inhibition) at 10uM” value of the first is lower: -27.1% for the first, -1.38% for the second.

Going from `CCOc1cc(C(=O)O/N=C(\N)c2ccc([N+](=O)[O-])cc2)cc(OCC)c1OCC` to `Cc1ccsc1/C=N/NC(=O)c1ccc2nc[nH]c2c1`, the “hERG current change (%, negative = inhibition) at 10uM” value rises from -16% to -2.67%.

First: CCOc1ccccc1N1C(=O)NC(=O)/C(=C/c2ccc3c4c(cccc24)CC3)C1=O
Second: COc1ccc(C(c2nnnn2Cc2ccccc2)N2CCN(c3nc4ccccc4s3)CC2)cc1OC.Cl (centres unmarked)
The “hERG current change (%, negative = inhibition) at 10uM” value of the first is higher: 2.74% for the first, -58.4% for the second.

First: CSc1nsc(SC)c1NC(=O)OCCc1ccccn1
Second: COCCn1nnnc1C(CC(C)C)N1CCN(c2nc3ccccc3s2)CC1 (centres unmarked)
The “hERG current change (%, negative = inhibition) at 10uM” value of the first is higher: -6.18% for the first, -9.4% for the second.

Compared with `CCCC(c1nnnn1Cc1cccs1)N1CCN(c2nc3ccccc3s2)CC1` (centres unmarked), `CCC(c1nnnn1Cc1cccs1)N1CCN(c2nc3ccccc3s2)CC1` (centres unmarked) is lower in “hERG current change (%, negative = inhibition) at 10uM” value: -22.4% for the first, -56.1% for the second.

Compared with `c1ccc(CCn2nnnc2C(c2cccnc2)N2CCN(c3ccccc3)CC2)cc1` (centres unmarked), `Oc1ccc(C(c2nnnn2CCc2ccccc2)N2CCN(c3nc4ccccc4s3)CC2)cc1` (centres unmarked) is higher in “hERG current change (%, negative = inhibition) at 10uM” value: -47.6% for the first, 9.25% for the second.

Compared with `COCCn1nnnc1C(c1cccs1)N1CCN(c2nc3ccccc3s2)CC1` (centres unmarked), `CCC(c1nnnn1CCOC)N1CCN(c2nc3ccccc3s2)CC1` (centres unmarked) is lower in “hERG current change (%, negative = inhibition) at 10uM” value: -25.3% for the first, -34.7% for the second.

Going from `COCCn1nnnc1C(c1ccc(OC)c(OC)c1)N1CCN(c2nc3ccccc3s2)CC1` (centres unmarked) to `CCCC(c1nnnn1CCOC)N1CCN(c2nc3ccccc3s2)CC1` (centres unmarked), the “hERG current change (%, negative = inhibition) at 10uM” value falls from -56.3% to -66.2%.

First: CC(C)CC(c1nnnn1Cc1cccs1)N1CCN(c2nc3ccccc3s2)CC1 (centres unmarked)
Second: COc1ccc(C(c2nnnn2Cc2ccccc2)N2CCN(c3nc4ccccc4s3)CC2)cc1 (centres unmarked)
The “hERG current change (%, negative = inhibition) at 10uM” value of the first is lower: 0.473% for the first, 13.7% for the second.

For `COC(=O)c1cc(C#N)c(OC(C)C)nc1C`, the “hERG current change (%, negative = inhibition) at 10uM” value was -6.52%.
